# Data as given in the supplement of paper PMC8728848.
# This is one part of a sample in which the strongest signals are shown more often than they occur.
# How the values were obtained:
# Test in all cases: glycan array binding signal (z-score within array); higher = stronger binding
# Settings in all cases: glycan notation: IUPAC condensed, linker removed; mutation: Y228W
# [1] = biological target: Gal(b1-4)GlcNAc(b1-3)Gal(b1-4)GlcNAc(b1-2)[Gal(b1-4)GlcNAc(b1-3)Gal(b1-4)GlcNAc(b1-6)]Man(a1-6)[Gal(b1-4)GlcNAc(b1-3)Gal(b1-4)GlcNAc(b1-2)Man(a1-3)]Man(b1-4)GlcNAc(b1-4)[Fuc(a1-6)]GlcNAc
# Outline: (§1)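 Glycan array data were curated from 3228 arrays in the Consortium for Functional Glycomics database and kept only where the protein sequence was available. Glycan names were converted to IUPAC-condensed notation, and columns mapping to the same glycan were averaged. The binding signal is a within-array Z-score, averaged across arrays of the same protein sequence at different concentrations or buffers and across linkers. Negative Z-scores can be read as non-binding.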
# [2] = biological target: Gal(b1-4)GlcNAc(b1-3)Gal(b1-4)GlcNAc(b1-3)Gal(b1-4)GlcNAc(b1-2)[Gal(b1-4)GlcNAc(b1-3)Gal(b1-4)GlcNAc(b1-3)Gal(b1-4)GlcNAc(b1-6)]Man(a1-6)[Gal(b1-4)GlcNAc(b1-3)Gal(b1-4)GlcNAc(b1-3)Gal(b1-4)GlcNAc(b1-2)Man(a1-3)]Man(b1-4)GlcNAc(b1-4)[Fuc(a1-6)]GlcNAc
# Outline: as §1
# [3] = biological target: Gal(b1-4)GlcNAc(b1-3)Gal(b1-4)GlcNAc(b1-3)Gal(b1-4)GlcNAc(b1-3)Gal(b1-4)GlcNAc(b1-3)Gal(b1-4)GlcNAc(b1-2)Man(a1-3)[Gal(b1-4)GlcNAc(b1-3)Gal(b1-4)GlcNAc(b1-3)Gal(b1-4)GlcNAc(b1-3)Gal(b1-4)GlcNAc(b1-3)Gal(b1-4)GlcNAc(b1-2)Man(a1-6)]Man(b1-4)GlcNAc(b1-4)GlcNAc
# Outline: as §1
# [4] = biological target: Gal(b1-4)GlcNAc(b1-6)[Gal(b1-3)]GalNAc
# Outline: as §1
# [5] = biological target: Gal3S(b1-4)[Fuc(a1-3)]GlcNAc6S
# Outline: as §1
# Gal6S(b1-3)GlcNAc6S = biological target: Gal6S(b1-3)GlcNAc6S
# Outline: as §1
# Gal6S(b1-4)GlcNAc6S = biological target: Gal6S(b1-4)GlcNAc6S
# Outline: as §1
# [6] = biological target: GalNAc(b1-4)GlcNAc(b1-3)GalNAc(b1-4)GlcNAc
# Outline: as §1
# Glc(a1-4)Glc = biological target: Glc(a1-4)Glc
# Outline: as §1
# GlcA(b1-6)Gal = biological target: GlcA(b1-6)Gal
# Outline: as §1
# [7] = biological target: GlcNAc(a1-3)Gal(b1-4)GlcNAc
# Outline: as §1
# GlcNAc(b1-3)Gal = biological target: GlcNAc(b1-3)Gal
# Outline: as §1
# [8] = biological target: GlcNAc(b1-4)Gal(b1-4)GlcNAc
# Outline: as §1
# Man(a1-3)[Man(a1-6)]Man = biological target: Man(a1-3)[Man(a1-6)]Man
# Outline: as §1
# [9] = biological target: Man(a1-3)[Man(a1-6)]Man(a1-6)[Man(a1-3)]Man
# Outline: as §1
# [10] = biological target: Neu5Ac(a2-3)Gal(b1-3)GalNAc6S
# Outline: as §1
# [11] = biological target: Neu5Ac(a2-3)Gal(b1-3)GlcNAc(b1-2)Man(a1-3)[Neu5Ac(a2-3)Gal(b1-3)GlcNAc(b1-2)Man(a1-6)]Man(b1-4)GlcNAc(b1-4)GlcNAc
# Outline: as §1
# [12] = biological target: Neu5Ac(a2-3)Gal(b1-3)[Fuc(a1-4)]GlcNAc(b1-3)Gal(b1-4)[Fuc(a1-3)]GlcNAc
# Outline: as §1
# [13] = biological target: Neu5Ac(a2-3)Gal(b1-4)GlcNAc(b1-3)Gal(b1-4)[Fuc(a1-3)]GlcNAc
# Outline: as §1
# [14] = biological target: Neu5Ac(a2-3)Gal(b1-4)[Fuc(a1-3)]GlcNAc(b1-3)Gal
# Outline: as §1
# [15] = biological target: Neu5Ac(a2-3)[GalNAc(b1-4)]Gal(b1-4)GlcNAc
# Outline: as §1
# [16] = biological target: Neu5Ac(a2-6)Gal(b1-4)GlcNAc(b1-2)Man(a1-3)[Gal(b1-4)GlcNAc(b1-2)Man(a1-6)]Man(b1-4)GlcNAc(b1-4)GlcNAc
# Outline: as §1
# [17] = biological target: Neu5Ac(a2-6)Gal(b1-4)GlcNAc(b1-2)Man(a1-3)[Man(a1-6)]Man(b1-4)GlcNAc(b1-4)GlcNAc
# Outline: as §1
# [18] = biological target: Neu5Ac(a2-6)Gal(b1-4)GlcNAc(b1-2)Man(a1-3)[Neu5Ac(a2-6)Gal(b1-4)GlcNAc(b1-2)Man(a1-6)]Man(b1-4)GlcNAc(b1-4)[Fuc(a1-6)]GlcNAc
# Outline: as §1
# [19] = biological target: Neu5Ac(a2-6)Gal(b1-4)GlcNAc(b1-2)Man(a1-6)[Gal(b1-4)GlcNAc(b1-2)Man(a1-3)]Man(b1-4)GlcNAc(b1-4)GlcNAc
# Outline: as §1
# [20] = biological target: Neu5Ac(a2-6)GalNAc(b1-4)GlcNAc6S
# Outline: as §1
# Neu5Ac(a2-8)Neu5Ac = biological target: Neu5Ac(a2-8)Neu5Ac
# Outline: as §1
# [21] = biological target: Neu5Gc(a2-3)Gal(b1-4)GlcNAc
# Outline: as §1
# [22] = biological target: Neu5Gc(a2-8)Neu5Gc(a2-3)Gal(b1-4)GlcNAc(b1-3)Gal(b1-4)GlcNAc
# Outline: as §1
binder,measurement,setting,value
"Epa1-NP-mutant-Y228W (Candida glabrata), Q6VBJ0 (protein) MILNPALFLNKCVCIYTTLILLLLTNGGYATSSNDISLASKDPTTFPLGCSPDITTPKKGLSMELYSYDFRKKGSYPCWDAAYLDPNYPRTGYKSHRLLAKVDGVTGNINFYYHATKGCTPQLGHLPASYNYPKPLTMTNFTMLLYGYFRPKVTGFHTFTISADDLLFVNFGAGNAFDCCRRDSSADHFGNYQAYAIWGSKTAKDELTVHLDAGVYYPIRLFYNNREWDGALSFTFKTESNENTVSDFSEYFFSLDDTEEGCPGLISYDSSCASVKTSKIIGIDYHTETPNENLVPITKTIYHLGIPCTGTTTTPLCGSGFYDPLANKCVTINTSSTSSVTKTTSHTTSKEVSFHSSISSQKTLIPKSIPSPYGPIKSQSIPTEMETSSEISSSEYAFSDVISTPSHSPYTKKHSSLNSSSYTSTVIHSLTSYSISQGIFSTSLSEQNITSKSSTDKFSTATSMSNNITQSSIIISQFSTNNENYTTTSMHTSSDKISTETLNNSISTTTSILFSNSSTILKNNTTIISSDKDTHYHPVNPTIVCSTNKTEIICASITQPSISNSNNHWSSSVLKFNSTTVRSTLPSSAGSNETSINVPFSSSTESNTSTSSTSTSNSKMVRSTLPSSAGSNETSISVPFSSSTESNTSTSSTSTSNSKMVRSTLPSSAGSNETSINVPFSSSTESNTSTSSTSTSNSKTVRSTPFSSAGIIMTSLSQRNNKSASSYASSNSKCYNTADSCRKVHSTPSYLLTSSYTSEGVDYDCSLVSTKLKINDTNCVNNKHTTKSCLKTSVTTTIPTLEIKTARKSSSNTIGLHSYPTSSPNKSISSAPIIGYISSFKTIKTASPSYQTSDLTTITTITSLNNPGSTAVENTHESNDKSRKTSSNDISSKHSVIKETKDAVESSNKSHQTNTLKCSSIIIASSSHNSYESLGGTTLTLTLSKVYSPQNNDTLPFLEISEVNPSRTVLPESSKMMQYLTSTEERNKTARNTIATNIVSISTFHFEGEGNAIRMGYTQLLLMLIGIIVMNIGT",glycan array binding signal (z-score),[1],2.98
same,glycan array binding signal (z-score),[2],3.05
same,glycan array binding signal (z-score),[3],1.78
same,glycan array binding signal (z-score),[4],2.77
same,glycan array binding signal (z-score),[5],-0.015
same,glycan array binding signal (z-score),Gal6S(b1-3)GlcNAc6S,0.205
same,glycan array binding signal (z-score),Gal6S(b1-4)GlcNAc6S,3.63
same,glycan array binding signal (z-score),[6],-0.329
same,glycan array binding signal (z-score),Glc(a1-4)Glc,-0.29
same,glycan array binding signal (z-score),GlcA(b1-6)Gal,0.341
same,glycan array binding signal (z-score),[7],-0.131
same,glycan array binding signal (z-score),GlcNAc(b1-3)Gal,-0.421
same,glycan array binding signal (z-score),[8],-0.126
same,glycan array binding signal (z-score),Man(a1-3)[Man(a1-6)]Man,-0.183
same,glycan array binding signal (z-score),[9],-0.095
same,glycan array binding signal (z-score),[10],-0.312
same,glycan array binding signal (z-score),[11],-0.117
same,glycan array binding signal (z-score),[12],0.021
same,glycan array binding signal (z-score),[13],-0.295
same,glycan array binding signal (z-score),[14],-0.343
same,glycan array binding signal (z-score),[15],-0.228
same,glycan array binding signal (z-score),[16],-0.285
same,glycan array binding signal (z-score),[17],0.235
same,glycan array binding signal (z-score),[18],-0.238
same,glycan array binding signal (z-score),[19],-0.14
same,glycan array binding signal (z-score),[20],-0.172
same,glycan array binding signal (z-score),Neu5Ac(a2-8)Neu5Ac,-0.272
same,glycan array binding signal (z-score),[21],-0.19
same,glycan array binding signal (z-score),[22],-0.388
